Screening data from PubChem.
PD-1 reverse act – activators reversing PD-1 mediated T-cell inhibition, primary screen, luminescence, primary human CD4 T cells, PD-L1 beads | CellTiter-Glo 96 h | activation, % (concentration not given with the values) | 29,000 tested, under 10 active; call rule not given here;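 further: 0% = median vehicle wells and 100% = positive control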
MITF inhib – inhibitors of MITF, primary screen, MITF inhibitor project, cell-based, luminescence. inhibition, % (no concentration beside the values). 37,000 tested, 0.28% active. TRPM1 promoter luciferase, 24 h; in the data active means inhibition above about 85%; inconclusive means no clear call, values can overlap the other calls; inactive means below about 68%;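 further: human melanocyte line stably carrying TRPM1 promoter luciferase reporter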
YB-1 expression – inhibitors of YB-1 gene expression, primary screen, cell-based, fluorescence. U2OS, qRT-PCR YB-1 vs CDIP delta delta Cp, 16 h; active compounds read high; zero = DMSO, each unit about twofold. delta delta Cp (YB-1 minus CDIP) (test concentration not listed). 30,000 tested, 0.37% active. AID 434959, 2010;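 active means delta delta Cp rounded down to an integer at or above 3, about 3 SD of DMSO wells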;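 further: higher means less YB-1 transcript or more CDIP transcript relative to DMSO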
Hedgehog inh – Hedgehog pathway signaling inhibitors, primary screen, luminescence, Shh-LIGHT2 cells, Gli-luciferase; inhibition, % (test concentration not listed); AID 2313, 2010; 22,000 tested, 2.1% active; Shh-LIGHT2 Gli-luciferase reporter, 30 h;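 active means mean inhibition across valid replicates above about 65%, limit read from the data; inconclusive means mean under the limit, yet half or more replicates past it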;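 further: pathway switched on by Shh-conditioned medium diluted 1 in 25 in low serum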
NOMO-1 viab – NOMO-1 AML cell viability reduction, primary screen, STK33 inhibitor project, CellTiter-Glo luminescence | AID 2330, 2010 | NOMO-1 AML viability, 72 h | inhibition, % (concentration not given with the values) | 37,000 tested, 7.5% active; in the data active means inhibition above about 80%; inconclusive means no clear call, values can overlap the other calls
The depositor's hits bear a star; u = inconclusive; x = no result shown. Only some compounds are listed: those with a hit (about 7.4% of all), similar ones and a draw of the others.

SMILES	PD-1 reverse act	MITF inhib	YB-1 expression	Hedgehog inh	NOMO-1 viab
C[C@@H]1CN([C@H](C)CO)C(=O)Cc2cc(NC(=O)Nc3ccc(F)cc3)ccc2O[C@@H]1CN(C)Cc1ccc(Cl)c(Cl)c1	-10	39	-0.38	14	114*
C[C@H]1CN([C@@H](C)CO)C(=O)c2cc(NC(=O)C3CCCCC3)ccc2O[C@@H]1CN(C)Cc1ccc(Oc2ccccc2)cc1	-5	14	0.13	x	21
C[C@H](CO)N1C[C@H](C)[C@@H](CN(C)Cc2ccccc2)Oc2c(NC(=O)C3CCCCC3)cccc2C1=O	-3	18	-0.77	39	63
C[C@H]1CN([C@@H](C)CO)C(=O)c2cccc(NC(=O)C3CC3)c2O[C@H]1CN(C)Cc1ccc(C(=O)Nc2ccccc2N)cc1	-2	14	-0.23	x	94*
O=c1[nH]c(SCc2n[nH]c(=S)n2-c2ccccc2)nc2ccccc12	2	-27	x	x	-2
CCN(CC(=O)Nc1c(C)cc(C)cc1C)S(=O)(=O)c1ccc2ccccc2c1	3	24	x	x	2
CC(=O)N/C(=C\c1ccc2ccccc2c1)C(=O)O	1	-26	0.011	-7	0
C=C1C(=O)O[C@@H]2[C@H]3O[C@]3(C)CCC=C(C)CC[C@@H]12	-59	93*	-0.063	82*	141*
C[C@@H]1CN([C@@H](C)CO)C(=O)c2cc(NC(=O)Nc3ccc(F)cc3)ccc2O[C@@H]1CN(C)S(=O)(=O)c1cccs1	0	-10	0.21	-4	14
C[C@@H]1CN([C@@H](C)CO)C(=O)Cc2cc(NS(=O)(=O)c3ccc(F)cc3)ccc2O[C@@H]1CN(C)Cc1ccc(C(F)(F)F)cc1	-3	-3	0.017	-27	103*
COc1ccc(CN(C)C[C@H]2Oc3ccc(NC(=O)Nc4ccc(OC)cc4)cc3C(=O)N([C@@H](C)CO)C[C@H]2C)cc1	0	-3	0.11	-7	29
COc1cc2cc(C)nc(Cc3cccc4ccccc34)c2cc1OC	-2	18	0.12	u	86*
Fc1ccc(Nc2nc3ccccc3nc2Nc2ccc(F)cc2)cc1	-7	35	0.15	x	135*
C[C@@H]1CN([C@@H](C)CO)C(=O)c2cc(NC(=O)Nc3ccccc3)ccc2O[C@H]1CN(C)Cc1ccc(C(F)(F)F)cc1	1	18	2.4	x	79
Cc1c(C2CCN(CCc3ccccc3)CC2)noc1-c1ccc(Cl)cc1	x	-1	-0.2	77*	93*
O=C(O)C1CC(c2ccccc2)=C(c2ccccc2)CC1C(=O)c1ccccc1 (configuration not stated)	0	6	-0.84	-27	13
C[C@H](CO)N1C[C@H](C)[C@H](CN(C)CC2CC2)Oc2ccc(NC(=O)CCCCCC(=O)Nc3ccccc3N)cc2CC1=O	-1	-7	-0.96	x	140*
C[C@H](CO)N1C[C@H](C)[C@H](CN(C)Cc2ccc(-c3ccccc3)cc2)Oc2ccc(NC(=O)CCCCCC(=O)Nc3ccccc3N)cc2C1=O	0	6	0.41	x	65
COc1ccc(C)cc1NC(=O)CN(c1ccc(Cl)cc1)S(C)(=O)=O	-3	25	x	x	33
C[C@H](CO)N1C[C@H](C)[C@H](CN(C)Cc2ccc(-c3ccccc3)cc2)Oc2ccc(NC(=O)Nc3ccccc3)cc2CC1=O	1	17	0.16	6	113*
C[C@H](CO)N1C[C@H](C)[C@H](CN(C)Cc2ccc(C(=O)Nc3ccccc3N)cc2)Oc2ccc(NS(=O)(=O)c3cccs3)cc2CC1=O	-6	23	0.14	x	128*
C[C@H](CO)N1C[C@H](C)[C@@H](CN(C)Cc2ccc(-c3ccccc3)cc2)Oc2c(NC(=O)C3CCCCC3)cccc2C1=O	x	22	-0.011	24	52
C[C@@H]1CN([C@@H](C)CO)C(=O)c2cc(NC(=O)Nc3ccccc3)ccc2O[C@@H]1CN(C)Cc1ccc(C(F)(F)F)cc1	-1	25	0.38	15	97*
COc1cc(/C=C2\Oc3cc(O)ccc3C2=O)ccc1O	2	-103	-0.58	-14	-2
COc1cc2c(c(N)c1OC)C(=O)/C(=C/c1cc(C)c(O)c(C)c1)C2	-11	-1	0.47	84*	97*
SMILES	PD-1 reverse act	MITF inhib	YB-1 expression	Hedgehog inh	NOMO-1 viab
CSc1sc(-c2ccn[nH]2)c(-c2ccco2)c1C#N	-2	2	0.39	25	28
COc1ccccc1C1CCN(Cc2cccc3ccccc23)CC1	-7	7	0.58	-6	100*
C[C@@H]1CCCCO[C@@H](CN(C)C(=O)Nc2ccc(C(F)(F)F)cc2)[C@@H](C)CN([C@H](C)CO)C(=O)c2cc(NC(=O)c3ccccc3)ccc2O1	-3	11	-0.34	29	91*
C[C@@H]1CN([C@@H](C)CO)C(=O)c2cc(NC(=O)Nc3ccc(C(F)(F)F)cc3)ccc2O[C@H]1CN(C)S(=O)(=O)c1ccc(Cl)cc1	-1	-17	-0.065	1	93*
C[C@@H]1CN([C@H](C)CO)C(=O)c2cc(NC(=O)Nc3ccccc3)ccc2O[C@@H]1CN(C)C(=O)Nc1ccc(C(F)(F)F)cc1	-1	-1	0.4	-30	87*
O=C(CSc1n[nH]c(-c2ccc(Cl)cc2Cl)n1)Nc1ccc(I)cc1	1	-14	x	x	26
COc1ccc(C(=O)Nc2ccc(C(O)(C(F)(F)F)C(F)(F)F)cc2)cc1	0	7	-0.43	u	110*
C[C@@H]1CN([C@H](C)CO)C(=O)Cc2cc(NC(=O)Nc3ccc4c(c3)OCO4)ccc2O[C@@H]1CN(C)Cc1ccc(-c2ccccc2)cc1	-7	38	-0.22	41	73
CC12CC3(C)CC(C)(C1)CC(CN=Cc1ccc(O)cc1)(C2)C3	-2	-3	-0.16	24	112*
COc1ccc(CN(C)C[C@@H]2Oc3ccc(NS(=O)(=O)c4ccc(OC)cc4)cc3C(=O)N([C@@H](C)CO)C[C@@H]2C)cc1	0	1	-0.37	4	11
CC1(C)C(=O)C=C[C@@]2(C)C1C=C[C@]1(C)C2CC[C@@]2(C)[C@H](c3ccoc3)OC(=O)C3OC321 (some centres not stated)	x	101*	-0.44	-331	107*
COc1ccc(S(=O)(=O)Nc2ccc3c(c2)C(=O)N([C@H](C)CO)C[C@@H](C)[C@@H](CN(C)Cc2ccc(C(F)(F)F)cc2)O3)cc1	-1	40	0.15	x	108*
C[C@H](CO)N1C[C@H](C)[C@@H](CN(C)Cc2ccc3c(c2)OCO3)Oc2ccc(NC(=O)Nc3ccc(C(F)(F)F)cc3)cc2C1=O	0	-1	0.065	x	11
O=C(CC1(O)C(=O)N(Cc2ccc(Cl)c(Cl)c2)c2ccccc21)c1cccc([N+](=O)[O-])c1 (configuration not stated)	-6	5	x	x	108*
C[C@@H]1CN([C@@H](C)CO)C(=O)c2cc(NC(=O)Nc3ccc(C(F)(F)F)cc3)ccc2O[C@@H]1CN(C)S(=O)(=O)c1cccs1	-3	43	-0.16	44	109*
O=C(COc1ccc(Cl)cc1)CC(=O)c1ccc(Cl)cc1	-3	-5	-0.32	6	110*
CC(=O)Oc1ccc(-c2coc3cc(OC(C)=O)cc(OC(C)=O)c3c2=O)cc1	0	-28	0.38	-60	29
